Reference: PubChem BioAssay (NCI)
Several values for one entry are separate records, joined by “and”; a condition that tells them apart may be missing. Equal values may be shown once. This is part of a sample that, as a whole, favours compounds with a hit. Of some 83,000 tested, about 20% had one in any assay.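 How to read the values: 0–100, growth inhibition (40 = 60% inhibited); 0, no net growth; -100 to 0, cell death (-40 = 40% of starting cells died; -100 = all dead).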 Activity calls are given as the source filed them. Rule for the calls: active = growth percent below 10; inactive = the rest.

Tests used:
Assay in all cases: NCI-60 one-dose screen, 48 h (100 = growth as untreated, 0 = no growth, -100 = all killed)
Conditions in all cases: 10 µM unless noted
[1] = system: NCI-H23 lung
[2] = system: NCI-H226 lung
[3] = system: NCI-H322M lung
[4] = system: HOP-62 NSCLC
[5] = system: NCI-H460 lung
[6] = system: HOP-92 NSCLC
[7] = system: NCI-H522 lung
[8] = system: A549/ATCC NSCLC
[9] = system: 786-0 renal
[10] = system: COLO 205 colon
[11] = system: DU-145 prostate
[12] = system: K-562 leukemia
[13] = system: MALME-3M melanoma
[14] = system: MDA-MB-231 breast
[15] = system: RXF 393 renal
[16] = system: SF-268 CNS
[17] = system: SF-295 CNS
[18] = system: SF-539 CNS
[19] = system: UACC-257 melanoma
[20] = system: M14 melanoma

Measured: growth

Cn1c2c(c3ccccc31)CCN1C[C@@H]3CCCC[C@H]3C[C@@H]21
active: [3] 6.3% | [5] 0.684% | [7] 6.33% | [9] -12.7% | [10] -59.2% | [11] -49% | [13] 3.28% | [15] -24.4% | [17] -30.1% | [18] -1.74% | [20] -59.3%
inactive: [1] 14.4% | [2] 32.3% | [4] 40.7% | [6] 33.4% | [8] 23.1% | [12] 12.9% | [14] 28.5% | [16] 16.1% | [19] 55.4%

O=C1OCc2cccc3cccc1c23
inactive: [1] 101% | [2] 91.4% | [3] 119% | [4] 113% | [5] 104% | [6] 80.8% | [7] 108% | [8] 78.9% | [9] 110% | [10] 115% | [11] 107% | [12] 103% | [13] 107% | [14] 111% | [15] 102% | [16] 103% | [17] 102% | [18] 98.4% | [19] 94.3% | [20] 103%

C[n+]1c(/C=C/c2ccc([N+](=O)[O-])cc2)ccc2ccccc21
inactive: [1] 90.4% | [2] 87.9% | [3] 111% | [4] 97.4% | [5] 106% | [6] 110% | [7] 102% | [8] 75.7% | [9] 111% | [10] 101% | [11] 104% | [12] 88.7% | [13] 90.9% | [14] 115% | [15] 92.9% | [16] 102% | [17] 100% | [18] 103% | [19] 106% | [20] 101%

O=[N+]([O-])c1ccc2c(N=Nc3ccc4ccccc4c3O)c(O)cc(S(=O)(=O)O)c2c1
inactive: [1] 101% | [2] 103% | [3] 65.1% | [4] 97.5% | [5] 102% | [6] 101% | [7] 105% | [8] 103% | [9] 106% | [10] 104% | [11] 104% | [12] 96.3% | [13] 99.9% | [14] 74.2% | [15] 97% | [16] 72.4% | [17] 102% | [18] 96.9% | [19] 99.2% | [20] 80.7%

CCCCCCCCCCCCCCCCN(CC)CC
active: [1] -93.1% | [2] -65.9% | [4] -54.4% | [5] 1.87% | [6] -67.9% | [7] -82.4% | [8] -69.5% | [9] -86.1% | [10] -62.5% | [11] -48.4% | [12] -73.5% | [13] -90.3% | [14] -86.9% | [15] -86.2% | [16] -34.8% | [17] -92.9% | [18] -98.2% | [19] -51.9% | [20] -16.9%
inactive: [3] 14.5%

Nc1nc(N)c2nc(CNc3ccc(C(=O)NC(CCC(=O)O)C(=O)O)cc3)cnc2n1 (stereo not given)
10.8% (inactive) and 9.2% (active): [20]
13.9% (inactive) and 8.47% (active): [9]
inactive: [1] 24.8% and 22.4% | [2] 60.5% and 52% | [3] 51.2% and 50.8% | [4] 39.1% and 11.7% | [5] 15.2% and 12.2% | [6] 69.9% and 43.7% | [7] 35% and 38.7% | [8] 28.7% and 36.9% | [10] 56.1% and 32.8% | [11] 28.2% and 21.8% | [12] 18.7% and 32% | [13] 47.8% and 48.3% | [14] 78.1% and 60.1% | [15] 48% and 76.4% | [16] 26.6% and 27.3% | [17] 26% and 12.9% | [18] 21.3% and 18.4% | [19] 57.8% and 52.2%
